# Legend:
# Test in all cases: DAPPL (digital affinity profiling via proximity ligation, sequencing); 10 mM Tris-HCl pH 7.5, 50 mM NaCl, 1 mM DTT, 4% glycerol, room temperature, 30 min; GST-TFs on glutathione beads, 16-mer random dsDNA library, 0.1% formaldehyde crosslink after washing; high values mean tight binding
# Conditions in all cases: protein: recombinant; tags: N-terminal GST; dsDNA, one strand shown
# ETV3L = target: T1, ETV3L (Homo sapiens, UniProt Q6ZN32 1-361)
# T1 sequence: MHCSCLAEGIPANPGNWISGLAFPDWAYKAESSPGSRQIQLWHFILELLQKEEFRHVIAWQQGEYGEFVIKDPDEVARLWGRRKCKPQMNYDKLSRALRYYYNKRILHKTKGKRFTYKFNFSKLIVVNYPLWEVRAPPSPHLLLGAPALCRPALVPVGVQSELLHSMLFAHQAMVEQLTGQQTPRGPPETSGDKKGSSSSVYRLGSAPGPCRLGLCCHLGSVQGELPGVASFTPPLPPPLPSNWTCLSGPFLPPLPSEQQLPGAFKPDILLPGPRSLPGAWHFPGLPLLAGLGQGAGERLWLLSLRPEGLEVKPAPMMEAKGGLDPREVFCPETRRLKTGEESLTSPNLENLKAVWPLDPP
# How it was run: (§1)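 Binding signal is given per hexamer as its read frequency for a factor divided by its frequency in the tag-only sample. GST-fused human transcription factors were expressed in yeast, captured on glutathione beads, barcoded with DNA and pooled with that sample, then incubated with 200 nmole of a 16-mer random double-stranded DNA library in Tris/NaCl/DTT/glycerol buffer for 30 min at room temperature. The pools were then washed, crosslinked, proximity-ligated, amplified by PCR and sequenced on an Illumina NextSeq500.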
# ETS2 = target: T2, ETS2 (Homo sapiens, UniProt P15036 1-469)
# T2 sequence: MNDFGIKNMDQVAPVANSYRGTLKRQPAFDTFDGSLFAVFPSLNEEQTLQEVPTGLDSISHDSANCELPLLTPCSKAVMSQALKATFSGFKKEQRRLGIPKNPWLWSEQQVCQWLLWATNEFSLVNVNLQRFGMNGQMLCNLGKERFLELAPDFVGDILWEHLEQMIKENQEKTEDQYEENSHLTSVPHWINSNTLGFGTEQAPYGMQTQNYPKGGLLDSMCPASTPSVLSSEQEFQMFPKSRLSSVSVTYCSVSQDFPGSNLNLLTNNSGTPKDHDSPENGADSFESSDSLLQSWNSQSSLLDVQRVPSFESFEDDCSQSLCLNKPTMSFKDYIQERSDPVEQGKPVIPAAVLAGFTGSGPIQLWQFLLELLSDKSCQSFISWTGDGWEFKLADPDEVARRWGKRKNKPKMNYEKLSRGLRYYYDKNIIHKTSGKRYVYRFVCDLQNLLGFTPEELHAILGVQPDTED
# How it was run: as §1
# SPDEF = target: T3, SPDEF (Homo sapiens, UniProt O95238 1-335)
# T3 sequence: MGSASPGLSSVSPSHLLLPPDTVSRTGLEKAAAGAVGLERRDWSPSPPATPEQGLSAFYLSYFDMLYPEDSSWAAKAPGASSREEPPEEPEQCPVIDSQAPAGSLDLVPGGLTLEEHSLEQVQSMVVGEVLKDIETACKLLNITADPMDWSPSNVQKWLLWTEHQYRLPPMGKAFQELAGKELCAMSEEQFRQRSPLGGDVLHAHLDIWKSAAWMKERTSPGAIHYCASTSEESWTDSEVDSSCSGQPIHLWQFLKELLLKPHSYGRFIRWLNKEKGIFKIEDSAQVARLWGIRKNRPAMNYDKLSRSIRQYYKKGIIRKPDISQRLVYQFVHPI
# How it was run: as §1
# ETV7 = target: T4, ETV7 (Homo sapiens, UniProt Q9Y603 1-341)
# T4 sequence: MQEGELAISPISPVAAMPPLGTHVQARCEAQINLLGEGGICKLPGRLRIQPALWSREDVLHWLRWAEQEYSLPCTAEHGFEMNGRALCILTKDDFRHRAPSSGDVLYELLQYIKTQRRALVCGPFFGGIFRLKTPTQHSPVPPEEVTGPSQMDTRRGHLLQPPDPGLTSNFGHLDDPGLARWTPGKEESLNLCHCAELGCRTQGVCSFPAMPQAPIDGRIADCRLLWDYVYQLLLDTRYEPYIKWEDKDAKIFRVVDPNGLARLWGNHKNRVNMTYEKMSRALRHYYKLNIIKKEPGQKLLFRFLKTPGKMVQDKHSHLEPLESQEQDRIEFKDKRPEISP
# How it was run: as §1
# ELF5 = target: T5, ELF5 (Homo sapiens, UniProt Q9UKW6-2 1-255)
# T5 sequence: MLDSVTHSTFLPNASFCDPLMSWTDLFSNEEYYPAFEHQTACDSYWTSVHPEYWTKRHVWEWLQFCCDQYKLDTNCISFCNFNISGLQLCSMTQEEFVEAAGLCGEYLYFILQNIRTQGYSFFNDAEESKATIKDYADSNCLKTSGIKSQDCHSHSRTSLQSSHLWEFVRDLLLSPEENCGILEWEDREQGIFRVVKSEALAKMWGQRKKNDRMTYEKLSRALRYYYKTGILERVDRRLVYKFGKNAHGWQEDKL
# How it was run: as §1
# ETV3 = target: T6, ETV3 (Homo sapiens, UniProt P41162-2 1-143)
# T6 sequence: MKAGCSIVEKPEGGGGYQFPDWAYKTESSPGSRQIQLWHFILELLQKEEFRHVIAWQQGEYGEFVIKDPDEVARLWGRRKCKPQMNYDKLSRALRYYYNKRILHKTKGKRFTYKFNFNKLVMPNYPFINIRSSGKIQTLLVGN
# How it was run: as §1
# ETV6 = ETV6 (Homo sapiens, UniProt P41212 1-452)
# How it was run: as §1
# ERF = target: T7, ERF (Homo sapiens, UniProt P50548 1-548)
# T7 sequence: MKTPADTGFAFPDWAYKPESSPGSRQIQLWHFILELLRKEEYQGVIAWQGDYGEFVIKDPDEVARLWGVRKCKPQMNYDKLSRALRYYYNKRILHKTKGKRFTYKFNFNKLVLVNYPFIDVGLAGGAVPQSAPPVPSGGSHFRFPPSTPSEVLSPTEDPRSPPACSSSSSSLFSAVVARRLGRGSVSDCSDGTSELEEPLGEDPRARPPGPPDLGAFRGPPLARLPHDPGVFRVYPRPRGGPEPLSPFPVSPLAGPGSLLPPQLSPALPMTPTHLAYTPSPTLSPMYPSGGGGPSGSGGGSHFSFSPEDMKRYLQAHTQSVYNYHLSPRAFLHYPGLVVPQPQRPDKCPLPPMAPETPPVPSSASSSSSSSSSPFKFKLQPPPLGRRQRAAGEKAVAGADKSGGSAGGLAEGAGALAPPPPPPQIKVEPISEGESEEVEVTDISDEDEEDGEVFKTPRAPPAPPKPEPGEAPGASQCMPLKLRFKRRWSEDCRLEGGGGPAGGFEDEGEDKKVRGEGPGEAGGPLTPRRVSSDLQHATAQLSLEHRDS
# How it was run: as §1
# ETV6, sequence (P41212 whole entry): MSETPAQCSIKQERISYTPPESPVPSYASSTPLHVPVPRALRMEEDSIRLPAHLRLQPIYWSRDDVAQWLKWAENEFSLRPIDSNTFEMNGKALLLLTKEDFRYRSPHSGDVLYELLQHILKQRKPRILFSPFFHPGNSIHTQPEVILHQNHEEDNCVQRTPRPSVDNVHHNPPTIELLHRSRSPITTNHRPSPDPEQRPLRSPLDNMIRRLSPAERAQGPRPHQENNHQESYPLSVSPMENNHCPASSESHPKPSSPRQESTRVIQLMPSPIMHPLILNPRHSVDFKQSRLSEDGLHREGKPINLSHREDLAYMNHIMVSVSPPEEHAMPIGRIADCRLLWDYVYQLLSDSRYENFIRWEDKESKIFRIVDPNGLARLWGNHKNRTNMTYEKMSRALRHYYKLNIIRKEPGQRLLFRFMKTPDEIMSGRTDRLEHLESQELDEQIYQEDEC
Sequence,binding signal (ETV3L),binding signal (ETS2),binding signal (SPDEF),binding signal (ETV7),binding signal (ELF5),binding signal (ETV3),binding signal (ETV6),binding signal (ERF)
TGCCCT,"1.11 fold enrichment (6-mer frequency, TF over GST control)","1.21 fold enrichment (6-mer frequency, TF over GST control)","1.15 fold enrichment (6-mer frequency, TF over GST control)","1.08 fold enrichment (6-mer frequency, TF over GST control)","1 fold enrichment (6-mer frequency, TF over GST control)","1.1 fold enrichment (6-mer frequency, TF over GST control)","1.15 fold enrichment (6-mer frequency, TF over GST control)",–
TAGTCC,"1.12 fold enrichment (6-mer frequency, TF over GST control)","1.06 fold enrichment (6-mer frequency, TF over GST control)","1.2 fold enrichment (6-mer frequency, TF over GST control)","1.13 fold enrichment (6-mer frequency, TF over GST control)","1.06 fold enrichment (6-mer frequency, TF over GST control)",–,"1.14 fold enrichment (6-mer frequency, TF over GST control)",–
CTAGGC,"1.07 fold enrichment (6-mer frequency, TF over GST control)","1.01 fold enrichment (6-mer frequency, TF over GST control)","1 fold enrichment (6-mer frequency, TF over GST control)","1.2 fold enrichment (6-mer frequency, TF over GST control)","1.04 fold enrichment (6-mer frequency, TF over GST control)","1.09 fold enrichment (6-mer frequency, TF over GST control)","1.06 fold enrichment (6-mer frequency, TF over GST control)",–
CAGATT,–,"1.02 fold enrichment (6-mer frequency, TF over GST control)",–,–,–,"1.03 fold enrichment (6-mer frequency, TF over GST control)","1.02 fold enrichment (6-mer frequency, TF over GST control)",–
TTATTA,"1.11 fold enrichment (6-mer frequency, TF over GST control)","1.07 fold enrichment (6-mer frequency, TF over GST control)","1.12 fold enrichment (6-mer frequency, TF over GST control)","1.11 fold enrichment (6-mer frequency, TF over GST control)","1.13 fold enrichment (6-mer frequency, TF over GST control)","1.14 fold enrichment (6-mer frequency, TF over GST control)","1.13 fold enrichment (6-mer frequency, TF over GST control)",–
TGAGCT,–,–,–,–,–,–,"1.05 fold enrichment (6-mer frequency, TF over GST control)","1.05 fold enrichment (6-mer frequency, TF over GST control)"
AATCGA,"1.04 fold enrichment (6-mer frequency, TF over GST control)",–,–,"1.08 fold enrichment (6-mer frequency, TF over GST control)",–,"1.07 fold enrichment (6-mer frequency, TF over GST control)","1.01 fold enrichment (6-mer frequency, TF over GST control)",–
AGTAAT,"1.07 fold enrichment (6-mer frequency, TF over GST control)","1.15 fold enrichment (6-mer frequency, TF over GST control)","1.1 fold enrichment (6-mer frequency, TF over GST control)","1.19 fold enrichment (6-mer frequency, TF over GST control)","1.2 fold enrichment (6-mer frequency, TF over GST control)","1.03 fold enrichment (6-mer frequency, TF over GST control)","1.15 fold enrichment (6-mer frequency, TF over GST control)",–
AAAAGT,"1.08 fold enrichment (6-mer frequency, TF over GST control)","1.07 fold enrichment (6-mer frequency, TF over GST control)","1.12 fold enrichment (6-mer frequency, TF over GST control)","1.16 fold enrichment (6-mer frequency, TF over GST control)","1.08 fold enrichment (6-mer frequency, TF over GST control)","1.07 fold enrichment (6-mer frequency, TF over GST control)","1.06 fold enrichment (6-mer frequency, TF over GST control)",–
TAAGCG,"1.03 fold enrichment (6-mer frequency, TF over GST control)","1.05 fold enrichment (6-mer frequency, TF over GST control)",–,–,"1.01 fold enrichment (6-mer frequency, TF over GST control)","1.05 fold enrichment (6-mer frequency, TF over GST control)","1.01 fold enrichment (6-mer frequency, TF over GST control)",–
TGGCCC,"1.07 fold enrichment (6-mer frequency, TF over GST control)","1.12 fold enrichment (6-mer frequency, TF over GST control)","1.03 fold enrichment (6-mer frequency, TF over GST control)","1.01 fold enrichment (6-mer frequency, TF over GST control)","1.02 fold enrichment (6-mer frequency, TF over GST control)","1.03 fold enrichment (6-mer frequency, TF over GST control)","1.06 fold enrichment (6-mer frequency, TF over GST control)",–
TGTGAC,"1.22 fold enrichment (6-mer frequency, TF over GST control)","1.14 fold enrichment (6-mer frequency, TF over GST control)","1.2 fold enrichment (6-mer frequency, TF over GST control)","1.12 fold enrichment (6-mer frequency, TF over GST control)","1.1 fold enrichment (6-mer frequency, TF over GST control)","1.17 fold enrichment (6-mer frequency, TF over GST control)","1.07 fold enrichment (6-mer frequency, TF over GST control)",–
TCAGCA,–,"1.05 fold enrichment (6-mer frequency, TF over GST control)",–,"1.11 fold enrichment (6-mer frequency, TF over GST control)",–,–,"1.02 fold enrichment (6-mer frequency, TF over GST control)",–
TGCCGA,"1.14 fold enrichment (6-mer frequency, TF over GST control)","1.08 fold enrichment (6-mer frequency, TF over GST control)","1.05 fold enrichment (6-mer frequency, TF over GST control)","1.15 fold enrichment (6-mer frequency, TF over GST control)",–,"1.22 fold enrichment (6-mer frequency, TF over GST control)","1.28 fold enrichment (6-mer frequency, TF over GST control)",–
GAACCA,"1.01 fold enrichment (6-mer frequency, TF over GST control)",–,–,–,"1.01 fold enrichment (6-mer frequency, TF over GST control)",–,–,–
ATCAGC,–,"1.09 fold enrichment (6-mer frequency, TF over GST control)",–,–,–,–,"1.01 fold enrichment (6-mer frequency, TF over GST control)",–
GAAAGA,"1.03 fold enrichment (6-mer frequency, TF over GST control)","1.02 fold enrichment (6-mer frequency, TF over GST control)",–,"1.1 fold enrichment (6-mer frequency, TF over GST control)",–,"1.01 fold enrichment (6-mer frequency, TF over GST control)","1.09 fold enrichment (6-mer frequency, TF over GST control)",–
GTTAAT,"1.11 fold enrichment (6-mer frequency, TF over GST control)","1.08 fold enrichment (6-mer frequency, TF over GST control)","1.09 fold enrichment (6-mer frequency, TF over GST control)","1.07 fold enrichment (6-mer frequency, TF over GST control)","1.1 fold enrichment (6-mer frequency, TF over GST control)","1.1 fold enrichment (6-mer frequency, TF over GST control)","1.06 fold enrichment (6-mer frequency, TF over GST control)",–
AGACCT,"1.07 fold enrichment (6-mer frequency, TF over GST control)","1.01 fold enrichment (6-mer frequency, TF over GST control)",–,–,"1.05 fold enrichment (6-mer frequency, TF over GST control)",–,"1.11 fold enrichment (6-mer frequency, TF over GST control)",–
ACACCA,"1.04 fold enrichment (6-mer frequency, TF over GST control)",–,–,–,"1.01 fold enrichment (6-mer frequency, TF over GST control)","1.02 fold enrichment (6-mer frequency, TF over GST control)",–,–
